Whole data set: some 18,000 sequences, median “log2 normalized intensity” near 0.39, cut for the highest 2% near 6.6. The list comes from a sample in which the highest values are over-represented; it also holds similar and randomly drawn sequences.

This assay deals with T1, HNF4alpha2 (COS-7 nuclear extract) (Homo sapiens, UniProt P41235 1-474).
T1 sequence: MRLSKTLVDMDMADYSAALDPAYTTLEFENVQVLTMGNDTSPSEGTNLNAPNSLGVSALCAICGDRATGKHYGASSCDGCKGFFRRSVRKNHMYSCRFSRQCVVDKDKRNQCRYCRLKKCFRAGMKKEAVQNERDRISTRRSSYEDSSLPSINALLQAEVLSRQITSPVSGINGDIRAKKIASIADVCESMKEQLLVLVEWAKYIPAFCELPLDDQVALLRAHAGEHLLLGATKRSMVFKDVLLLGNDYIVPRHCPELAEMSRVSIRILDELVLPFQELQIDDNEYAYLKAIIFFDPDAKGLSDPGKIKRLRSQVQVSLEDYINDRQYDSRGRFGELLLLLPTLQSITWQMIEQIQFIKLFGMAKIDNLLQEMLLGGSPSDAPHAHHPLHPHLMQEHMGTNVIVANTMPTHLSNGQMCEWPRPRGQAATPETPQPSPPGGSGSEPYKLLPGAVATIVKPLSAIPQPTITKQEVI
The experiment in a line: protein-binding microarray; COS-7 nuclear extract on double-stranded Agilent 4x180k PBM; binding buffer, salt, pH and temperature not given in the material; high values mean tight binding. The following applies: chain copies: 2; label: 3' end of strand 1 on the slide; dsDNA, one strand shown. The gist of the method:
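COS-7 cells were transiently transfected by CaPO4 with an expression vector for a human HNF4α isoform, and nuclear extracts were prepared from them. The extracts were applied to a custom Agilent SurePrint G3 4x180k array of double-stranded ~60-nt oligonucleotides, with ~44,000 test sequences spotted in quadruplicate. An Agilent G2565CA scanner imaged bound HNF4α at 2-µm resolution. Binding signal is the background-corrected, normalized gProcessedSignal from Agilent software.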
As to “CTTATCTTTGACCTTACCAGCCCACTCTTAGCCTAGGGAGATTAGAGTATCGGTCGA”, the binding signal came to 1.9 log2 normalized intensity. Under “TTGTTCAATAAGCAATACATTGAACTTTGAGCCTAGGGAGATTAGAGTATCGGTCGA” stands 7.41 log2 normalized intensity. “CAGCAATCACCTACCCCCAGATTCTCTGTTGCCTAGGGAGATTAGAGTATCGGTCGA”: the binding signal turned out to be 2.35 log2 normalized intensity. Take “ATAATTCAGTTTCATTGCACTTTGCCCTCTGCCTAGGGAGATTAGAGTATCGGTCGA”: the binding signal turned out to be 8.65 log2 normalized intensity. For “ATTCATTCCCTAAGATTCTGGTCAAAGGTCGCCTAGGGAGATTAGAGTATCGGTCGA”, the binding signal was 7.3 log2 normalized intensity.

In the case of “TTGTAGCCTCATTTCACCTTTGGTCTTTGGGCCTAGGGAGATTAGAGTATCGGTCGA”, the binding signal came out at 4.78 log2 normalized intensity. As to “TGCCCTTTGCCCTCACTGGTAGAAGGCAGCGCCTAGGGAGATTAGAGTATCGGTCGA”, the binding signal is 4.58 log2 normalized intensity. Turning to “AGGGGCTGCTGGGAGTTGTAGTTTTTTGGGGCCTAGGGAGATTAGAGTATCGGTCGA”, the binding signal was 1.54 log2 normalized intensity. Consider “ATGTGGGGCGTGTGTTAGACTTTGGACCTGGCCTAGGGAGATTAGAGTATCGGTCGA”, for which the binding signal turned out to be 8.86 log2 normalized intensity.

Take “TATGACCAGTGTGTTGTGCTGACCTCCTGTGCCTAGGGAGATTAGAGTATCGGTCGA”: the binding signal was found to be 3.19 log2 normalized intensity.

Turning to “TTGAAGTGACTAAATGAGAAGAAATGATGGGCCTAGGGAGATTAGAGTATCGGTCGA”, the binding signal was 1.69 log2 normalized intensity.

Take “CCTGGTGACCTTTGTTTGGTCAAATACCTAGCCTAGGGAGATTAGAGTATCGGTCGA”: the binding signal came out at 2.9 log2 normalized intensity. Under “CAAAACTTTAGGACTTTGAACCTTGGGTCTGCCTAGGGAGATTAGAGTATCGGTCGA” stands 7.13 log2 normalized intensity; under “CGACCCCTCGAGGCAACCTTTGACCTGGTAGCCTAGGGAGATTAGAGTATCGGTCGA”, 7.48 log2 normalized intensity. Turning to “CCACTTTGAATCAGGAGAGCATCTGAGTGTGCCTAGGGAGATTAGAGTATCGGTCGA”, the binding signal is 1.15 log2 normalized intensity. On to “CCTCGCCTATGGTATGTATGGAATGTCACTGCCTAGGGAGATTAGAGTATCGGTCGA”, for which the binding signal was determined as 1.63 log2 normalized intensity.

As to “GGGATGGACTTTGGCCCTCAGCCCAATGTGGCCTAGGGAGATTAGAGTATCGGTCGA”, the binding signal was 6.2 log2 normalized intensity.

In the case of “GGCCTTGGGCCACCTGAGACAGTTTATGCCGCCTAGGGAGATTAGAGTATCGGTCGA”, the binding signal stood at -0.994 log2 normalized intensity. Take “CAGAACAAAGTCCAGTAAGGACAGTTCCAGGCCTAGGGAGATTAGAGTATCGGTCGA”: the binding signal stood at 2.29 log2 normalized intensity.

Take “TCCTCTTATCTTCAGGTTTGCTAATATCTGGCCTAGGGAGATTAGAGTATCGGTCGA”: the binding signal was determined as 1.35 log2 normalized intensity.

As for “TCCTGATCCCTGAGGTCGGGGCCTGGTCTGGCCTAGGGAGATTAGAGTATCGGTCGA”, the binding signal came out at 0.683 log2 normalized intensity.

On to “AGAACCTGCCCATGACCTTTGGACTGTGACGCCTAGGGAGATTAGAGTATCGGTCGA”, for which the binding signal worked out at 9.54 log2 normalized intensity.

On to “GGCTTGTACCTTGACCTTCTCTGTTAACCCGCCTAGGGAGATTAGAGTATCGGTCGA”, for which the binding signal was 4.27 log2 normalized intensity.

Take “GGTGTGAGAGGGCAAAGGTCACAGCATTAGGCCTAGGGAGATTAGAGTATCGGTCGA”: the binding signal is 6.76 log2 normalized intensity. Turning to “CCATATCACATTTTAAGGTCTGGCATTCTTGCCTAGGGAGATTAGAGTATCGGTCGA”, the binding signal was 1.37 log2 normalized intensity.

With “CCTTTTTTGAAGGTTAAAGTCCATTTTTGAGCCTAGGGAGATTAGAGTATCGGTCGA”, the binding signal amounted to 6.53 log2 normalized intensity. Under “AGATCTCAGTTGGTCCAAGGTACATGTCTCGCCTAGGGAGATTAGAGTATCGGTCGA” stands 2.34 log2 normalized intensity.

As to “CTTTCTATCAGCTCTCCGTGGACTTTGCCCGCCTAGGGAGATTAGAGTATCGGTCGA”, the binding signal stood at 9.49 log2 normalized intensity. As to “TGCCCTTGACTTTTTGTGGGGGCAGATGTTGCCTAGGGAGATTAGAGTATCGGTCGA”, the binding signal was 1.86 log2 normalized intensity. Regarding “AGAAATGTTATCTCAGTAGACTAACGTATGGCCTAGGGAGATTAGAGTATCGGTCGA”, the binding signal was 0.476 log2 normalized intensity. Consider “ACTTCTTTGTGATGTGTGGATTCAGCTCACGCCTAGGGAGATTAGAGTATCGGTCGA”, for which the binding signal came to 1.29 log2 normalized intensity.

For the sequence “GGAGAGAGTTTGGCCCCAGTTCCCATGGACGCCTAGGGAGATTAGAGTATCGGTCGA”, the binding signal stood at 1.18 log2 normalized intensity. “CTCTGAGATTCGGTGAGGGATTGTTTAGGTGCCTAGGGAGATTAGAGTATCGGTCGA”: the binding signal turned out to be 0.957 log2 normalized intensity. Under “CTTTGCTCCCACCCTGCAATTCCCCTGGGCGCCTAGGGAGATTAGAGTATCGGTCGA” stands 3.29 log2 normalized intensity; under “CCCAAGATGGATTGGGTCCACACATTCCTAGCCTAGGGAGATTAGAGTATCGGTCGA”, -0.811 log2 normalized intensity. As to “TGTCCAGCACACCTTTTTTTCATGCAAATTGCCTAGGGAGATTAGAGTATCGGTCGA”, the binding signal is 0.631 log2 normalized intensity. With “GAATTCTTGACTTTGGACTTTCAAAAGTTAGCCTAGGGAGATTAGAGTATCGGTCGA”, the binding signal was 4.21 log2 normalized intensity. Consider “CATGTGGGTCCAAAGAACATTGCATTCCTTGCCTAGGGAGATTAGAGTATCGGTCGA”, for which the binding signal came to 1.55 log2 normalized intensity.

Regarding “CCCACGTACATTGCACCCTCCAGGAGCCCCGCCTAGGGAGATTAGAGTATCGGTCGA”, the binding signal was found to be 2.07 log2 normalized intensity. Under “AAGGTTGGTTTTTGGAGACAGGAGTAGTCAGCCTAGGGAGATTAGAGTATCGGTCGA” stands 1.3 log2 normalized intensity; under “GACTGGAAGTTGCCCGAGCTGCCCTTTATCGCCTAGGGAGATTAGAGTATCGGTCGA”, 2.47 log2 normalized intensity; under “GGATTTTTTCTTGGACTTTGGTCATCCTTTGCCTAGGGAGATTAGAGTATCGGTCGA”, 6.83 log2 normalized intensity.

For the origin of these results see paper PMC10726135, “HNF4α isoforms regulate the circadian balance between carbohydrate and lipid metabolism in the liver”.
